Shown is part of a subset that was picked to be rich in hits.
ST2 inh: inhibitors of human ST2 (IL1RL1) binding to IL-33. Q01638. AlphaLISA ST2-Fc/biotin-IL-33 interaction, 1 h. inhibition, % for hits at 17 µM. 2.3% of 78,000 active. AID 1259354; in the data active = inhibition above about 30%
Target sequence (Q01638 whole entry, looked up): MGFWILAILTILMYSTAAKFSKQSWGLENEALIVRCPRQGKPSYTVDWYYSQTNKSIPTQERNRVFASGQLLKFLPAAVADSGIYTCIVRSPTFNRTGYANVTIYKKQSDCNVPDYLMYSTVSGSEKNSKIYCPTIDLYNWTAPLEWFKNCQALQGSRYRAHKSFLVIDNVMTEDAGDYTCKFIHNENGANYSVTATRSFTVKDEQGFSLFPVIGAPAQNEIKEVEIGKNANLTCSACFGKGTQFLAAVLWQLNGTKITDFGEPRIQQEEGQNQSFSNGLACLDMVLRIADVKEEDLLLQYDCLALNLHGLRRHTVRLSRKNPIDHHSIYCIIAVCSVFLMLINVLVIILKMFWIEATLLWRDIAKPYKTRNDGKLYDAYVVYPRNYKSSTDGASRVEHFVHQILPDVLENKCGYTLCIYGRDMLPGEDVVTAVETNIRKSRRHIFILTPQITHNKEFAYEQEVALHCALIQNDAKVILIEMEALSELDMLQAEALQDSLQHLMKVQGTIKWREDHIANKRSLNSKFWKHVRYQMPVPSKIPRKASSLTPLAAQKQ
Numbers stand for hits; n = inactive; ! = a repeat was not active.

SMILES | ST2 inh
COc1ccc(-c2nc3s/c(=C\c4ccc(OC)c(OC)c4)c(=O)n3n2)cc1 | 38%
CCOc1ccc(S(=O)(=O)N=C2C=C(Nc3ccc(OC)cc3)C(=O)c3ccccc32)cc1 | 93.0%
CN=c1scc(-c2ccc(Cl)cc2)n1C | n
CCOc1c(Nc2ccc(F)cc2)c(=O)c1=O | n
CCc1ccc(S(=O)(=O)NCC(=O)O)cc1 | n
O=[N+]([O-])c1cccc(-c2nc(N3CCOCC3)c3ccccc3n2)c1 | n
COCCNC(=O)c1cc2cc3cc(OC)ccc3nc2o1 | n
CC(=O)Oc1ccc2c(=O)c(Oc3ccccc3)c(C)oc2c1OC(C)=O | n
O=C(O)CCC(=O)Nc1ccc(I)cc1 | n
Cc1nc2c(ccc3nc(NC(=O)c4ccc(C(C)(C)C)cc4)sc32)s1 | n
O=C(Cn1c(=O)n(-c2ccc(F)cc2F)c(=O)c2sccc21)Nc1ccccc1F | n
O=C(c1ccccc1Cl)N1CCN(c2ccc([N+](=O)[O-])c(N3CCOCC3)c2)CC1 | n
COc1cccc(NC(=O)N[C@H]2C[C@@H](c3nc(-c4ccccc4)no3)N(C)C2)c1 | n
O=C1N/C(=N/O)S/C1=C/c1ccc([N+](=O)[O-])cc1 | n
COC(=O)C1C(=O)C2=C(CC1C)NC(C)=C(C(=O)OC1CCCCC1)C2c1cccc(OC)c1 (configuration not stated) | n
O=C(NC1CCCC1)C1CCN(S(=O)(=O)c2cccs2)CC1 | n
Clc1ccc(N2CCN(Cc3nc(-c4cccs4)no3)CC2)nc1 | n
O=C1NC(=Nc2ccccc2)c2c1cccc2[N+](=O)[O-] | n
COc1cccc(NC(=O)NC[C@H]2O[C@@H](CO)[C@@H](O)[C@H]2N2CCN(c3ccccn3)CC2)c1 | 36%
Cc1sc(S(C)(=O)=O)c(C(=O)O)c1Br | n
CCN(CC)S(=O)(=O)c1ccc(C(=O)N=c2sc3ccccc3n2C)cc1 | n
COc1cc(/C=C/CO)ccc1O[C@@H]1O[C@H](CO)[C@@H](O)[C@H](O)[C@H]1O | n
O=C(NCc1cccc2[nH]ccc12)C1CCC(=O)N(CCCN2CCOCC2)C1 (configuration not stated) | n
COc1ccc(C2N(c3ccc(Cl)c(Cl)c3)C(=O)C3CCCN32)cc1 (configuration not stated) | n
COc1cccc(C2C3=C(CC(C)(C)CC3=O)Nc3nc(SC)[nH]c(=O)c32)c1 (configuration not stated) | n
SMILES | ST2 inh
Fc1ccc(Nc2cccc3nccnc23)cc1 | 49.0%
Cc1cccc(NC(=O)c2ccc([N+](=O)[O-])cc2)c1C | n
CC(=O)Nc1cnn(-c2ccc(C(=O)N3CCC(Sc4ccc(F)cc4)CC3)cc2)c1 | n
O=C(NCCCN1CCOCC1)c1cc(=O)[nH]c2ccc(S(=O)(=O)N3CCCCC3)cc12 | n
CN1C[C@@H](NS(=O)(=O)c2ccc(C#N)cc2)C[C@H]1c1nc(-c2ccccc2)no1 | 51.0%
COc1ccc(S(N)(=O)=O)cc1 | n
COCC1CCCN(Cc2ccc3c(c2)CN(C(=O)COc2ccccc2Cl)CCO3)C1 (configuration not stated) | n
Cc1ccc(CN2CCCC(CO)C2)cc1 (configuration not stated) | n
CCOc1ncccc1C(=O)N(C)CCc1nc2ccc(F)cc2[nH]1 | n
Cc1ccc(C2Nc3ccccc3NC3=C2C(=O)CCC3)o1 (configuration not stated) | 32%
CCn1cc(C(=O)N2CCCCCC2)c(=O)c2cc(S(=O)(=O)N3CC(C)CC(C)C3)ccc21 (configuration not stated) | n
O=C1c2ccccc2NC(c2ccc(Br)cc2)N1Cc1ccccc1 (configuration not stated) | n
CC1=C(C(=O)Nc2ccc(C)cc2C)C(c2ccc(Br)cc2)n2nnnc2N1 (configuration not stated) | n
CCN(CC)S(=O)(=O)c1ccc(C(=O)N2CCN=C2SCc2ccc(C)cc2)cc1 | n
O=C1c2ccccc2C(=O)N1c1cccc(-c2csc(=Nc3ccccc3)n2CCO)c1 | 48%
O=C([C@@H](O)Cc1ccccc1)N1CCCn2cncc2C1 | n
Cc1nc2cc(NC(=O)c3ccccc3)ccc2n1Cc1ccccc1 | n
CCN(Cc1ccccc1)C(=O)C1CCCN1S(=O)(=O)c1cccc2nsnc12 (configuration not stated) | n
COc1cccc(NC(=O)/C(C#N)=C\c2cn(Cc3ccc(F)cc3)c3ccccc23)c1 | n
COc1cccc(C(=O)Nc2ccc(C)c(OCc3cc(=O)n4cccc(C)c4n3)c2)c1 | 31%
CN1CCC(CNC(=O)CCC(=O)Nc2ccc3c(c2)CCC3)C1 (configuration not stated) | n
O=c1[nH]c(/C=C\c2ccccc2Cl)nc2ccccc12 | 44%
CCOc1ccc(N=C2S/C(=C\c3ccc(N(C)C)cc3)C(=O)N2CC)cc1 | 56.0%
COc1ccccc1N1CCN(Cc2cc(OC)c(O)c([N+](=O)[O-])c2)CC1 | n
O=C(c1cc(=O)n(-c2ccccc2)[nH]1)N1CCOC(C(F)(F)F)C1 (configuration not stated) | n
SMILES | ST2 inh
Cc1ccc(Cl)cc1NC(=O)c1ccc([N+](=O)[O-])c(C)c1 | n
CC(=O)c1ccc(N2CN=c3s/c(=C\c4cccnc4)c(=O)n3C2)cc1 | n
COc1cc2c(cc1OC)C(c1ccc(Cl)cc1)OC1=C2C(=O)c2ccccc21 (configuration not stated) | 47%
Cc1ccc(N=Cc2nc(-c3ccc(Br)cc3)oc2O)cc1Cl | n
Cc1nc(S(=O)(=O)c2ccccc2)c(N(C)C)o1 | n
CCOc1ccc(NC(=O)c2ccccc2F)cc1 | n
O=C(CN1C(=O)S/C(=C\C=C\c2ccccc2)C1=O)Nc1ccc(C(=O)O)cc1 | 32%
COC(=O)c1c(C)oc2cc(Br)c(OCC#N)cc12 | n
CC(C)(C)C1CCc2onc(C(=O)Nc3ccc(F)c(Cl)c3)c2C1 (configuration not stated) | n
Cc1cccc(-n2ncc3c(Nc4ccc(F)cc4)ncnc32)c1 | n
N#Cc1ccccc1-c1nc2c3c(c(N)ccc3n1)C(=O)c1ccccc1-2 | 42%
COc1ccc(NC(=O)CC2CCCCC2)c(OC)c1 | n
O=C1CC(Nc2ccc(N3CCOCC3)cc2)C(=O)N1c1ccc2c(c1)OCO2 (configuration not stated) | 55.0%
CC(=O)Nc1ccc(CN2CCN(c3ccc(Cl)cc3)CC2)cc1 | n
O=C(CSc1nc2ncccc2[nH]1)Nc1ccc(Cl)cc1Cl | n
Cc1ccc(S(=O)(=O)N2CCCCC2)cc1[N+](=O)[O-] | n
O=C1C(=Cc2ccc(-c3ccc(Cl)c([N+](=O)[O-])c3)o2)C(=O)c2ccccc21 | n
CNC(=O)C(C)N(C)Cc1cccc(C(=O)OC)c1 (configuration not stated) | n
COc1ccc(Br)cc1C1SCCN1S(=O)(=O)c1ccc(C)cc1 (configuration not stated) | n
CC(C)n1cnnc1CN(C)C(=O)C(O)c1ccc(C(F)(F)F)cc1 (configuration not stated) | n
CCn1c2ccccc2c2cc(NC(=O)CSc3cc(=O)n(C)c4ccccc34)ccc21 | n
N#CC(c1ccccc1)C(C#N)c1ccccc1 (configuration not stated) | n
CC(C)(C)c1ccc(C(=O)Nc2ccc(S(=O)(=O)N3CCCC3)cc2)cc1 | n
CC1CCCC(NC(=O)C2(O)c3ccccc3NC(=O)N2c2ccccc2)C1C (configuration not stated) | n
COc1ccc2cc(S(=O)(=O)N3CCN(C)CC3)ccc2c1 | n
COc1ccccc1Cc1noc(-c2ccc([N+](=O)[O-])cc2)n1 | 47%
CCOc1ccc(/C=C2\C(=O)NN(c3cccc(Br)c3)C2=O)cc1OCC | n

High-throughput results: PubChem BioAssay, Paczesny and Yang Labs, IUPUI and University of Michigan
